# Inconclusive results are not listed. A call without a number means that no potency is given here. Activity calls are given as the source filed them. Unless noted, calls come from the whole dose curve; as a rule, active = well fitted curve in the direction sought with a large enough effect; inconclusive = small, poorly fitted or top-dose-only effect, or another doubt; inactive = no such curve, though single readings can be large; an effect the other way counts as inactive or inconclusive.
# Legend:
# [1] = Cell Viability - LYMP1-002 - Assay at 40 hr (AID 994); note: nearly all actives have a fitted effect of over 60% in size
# Summary of the method: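 Viability in the human lymphoblastoid line was measured as intracellular ATP via CellTiter-Glo after 40 hr compound exposure. Tetraoctylammonium bromide served as positive control.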
# [2] = biological target: alpha-glucosidase (Oryza sativa, rice) (UniProt Q653V4); experiment: Counterscreen for Glucocerebrosidase Inhibitors: qHTS Assay for Rice alpha-Glucosidase at pH 5.0 (AID 997)
# Summary of the method: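 Rice alpha-glucosidase (4 nM final) with 400 uM 4-methylumbelliferyl-alpha-D-glucopyranoside in citrate buffer pH 5.0, 20 min at room temperature, stopped at pH 10; fluorescence 365/440 nm, compounds 0.7 nM–77 uM, AC50 from Hill fits.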
# [3] = Validation of Assay for Modulators of Lamin A Splicing (AID 1459; active = well fitted curve in the direction sought with a large enough effect in the signal ratio; the % refers to the signal ratio;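 note: cells exposed to compound for two days before reading; ratio rise marks activators and ratio drop marks inhibitors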)
# Summary of the method: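 Splicing correction read as GFP (500-530 nm) over DsRed2 (575-640 nm) object intensity after 48 h compound exposure of reporter HeLa S3 clones (600 cells/well, 2% FBS medium); ancitabine and cycloheximide titrations, 0.5% DMSO as vehicle.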
# [4] = biological target: DNA repair nuclease/redox regulator APEX1 (Homo sapiens) (UniProt P27695); experiment: qHTS Validation Assay for Inhibitors of the Human Apurinic/apyrimidinic Endonuclease 1 (APE1) (AID 1705; note: potency is the fitted concentration of half-maximal effect)
# DNA repair nuclease/redox regulator APEX1 (Homo sapiens), sequence (P27695 whole entry, looked up): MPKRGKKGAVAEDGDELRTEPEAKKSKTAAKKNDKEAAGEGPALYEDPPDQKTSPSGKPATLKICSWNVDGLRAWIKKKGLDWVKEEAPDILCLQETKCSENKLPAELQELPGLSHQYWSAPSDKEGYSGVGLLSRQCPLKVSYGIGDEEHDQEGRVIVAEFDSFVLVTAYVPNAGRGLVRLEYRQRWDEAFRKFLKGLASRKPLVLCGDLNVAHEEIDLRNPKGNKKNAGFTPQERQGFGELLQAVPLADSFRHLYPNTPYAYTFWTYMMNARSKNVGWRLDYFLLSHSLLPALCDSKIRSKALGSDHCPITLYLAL
# Summary of the method: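 Activity read as rising fluorescence (598 nm emission, 525 nm excitation) from incision of a TAMRA/BHQ-2 duplex carrying a THF abasic site (50 nM). Compound and enzyme sat 15 min at RT before substrate start; signal change between first and third 60-s reads.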
# [5] = Counterscreen for APE1 Inhibitors: Fluorescent Dye Displacement Validation Assay (AID 1707)
# Summary of the method: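 ThO 250 nM + dsDNA 50 nM (THF abasic site, 5'-TAMRA), Tris-HCl pH7.5/50mM NaCl/2 mM MgCl2/0.01% Tween-20; compounds pin-transferred; ex 480/em 540 nm endpoint. Neutral = no compound; no-DNA ThO wells = negative control.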
# [6] = biological target: Endonuclease 4 (Escherichia coli (strain K12)) (UniProt P0A6C1); experiment: Counterscreen for APE1 Inhibitors: qHTS Validation Assay for Inhibitors of Endonuclease IV (AID 1708)
# Summary of the method: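 Enzymatic AP-site incision assay using a double-stranded THF substrate labelled with TAMRA and BHQ-2; released fluorescence signals activity. Enzyme 2 nM, substrate 50 nM, 15 min compound preincubation.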
# [7] = qHTS for differential inhibitors of proliferation of Plasmodium falciparum line 7G8 (AID 1815);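 note: parasite growth measured after three days of incubation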; note: potency is the fitted concentration of half-maximal effect
# [8] = qHTS for differential inhibitors of proliferation of Plasmodium falciparum line GB4 (AID 1816); conditions: Potency: Plasmodium falciparum GB4 proliferation inhibition;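 note: parasite growth measured after 72 h incubation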; note: potency is the fitted concentration of half-maximal effect
# [9] = qHTS for differential inhibitors of proliferation of Plasmodium falciparum line 3D7 (AID 1876); note: potency is the fitted concentration of half-maximal effect
# [10] = qHTS for differential inhibitors of proliferation of Plasmodium falciparum line D10 (AID 1877);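 note: parasites grown with compound for 72 h before DNA staining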; note: potency is the fitted concentration of half-maximal effect
# [11] = qHTS for differential inhibitors of proliferation of Plasmodium falciparum line Dd2 (AID 1882); conditions: Potency: Plasmodium falciparum Dd2 proliferation inhibition; note: nearly all actives have a fitted effect of over 65% in size; note: potency is the fitted concentration of half-maximal effect
# Summary of the method: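 SYBR Green I DNA fluorescence read-out, ex 485/em 535 nm. Signals were normalized to 0.29 uM artemisinin and DMSO wells, then corrected using vehicle-only plates flanking each stack. Parasite growth ran 72 h in erythrocytes before lysis.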
# [12] = qHTS for differential inhibitors of proliferation of Plasmodium falciparum line W2 (AID 1883); conditions: Potency: Plasmodium falciparum W2 proliferation inhibition;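 note: parasites grown with compound for 72 h before lysis and staining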; note: potency is the fitted concentration of half-maximal effect
# [13] = qHTS for differential inhibitors of proliferation of Plasmodium falciparum line HB3 (AID 1886); conditions: Potency: Plasmodium falciparum HB3 proliferation inhibition;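 note: parasites grown with compound for 72 h before SYBR Green readout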; note: potency is the fitted concentration of half-maximal effect
# [14] = biological target: Ferritin light chain (Equus caballus) (UniProt P02791); experiment: qHTS Validation Assay for Identification of Novel General Anesthetics (AID 2323); note: series mostly up to about 77 µM
# Ferritin light chain (Equus caballus), sequence (P02791 2-175 limits assumed): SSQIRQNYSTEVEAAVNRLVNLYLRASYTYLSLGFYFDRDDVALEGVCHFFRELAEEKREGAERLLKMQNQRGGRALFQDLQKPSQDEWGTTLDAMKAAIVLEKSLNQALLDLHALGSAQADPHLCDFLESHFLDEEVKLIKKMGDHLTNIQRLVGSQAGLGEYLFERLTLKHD
# Summary of the method: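 Competitive displacement of the profluorescent anesthetic 1-AMA (50% saturated, PBS) from 10 uM apoferritin, 10 min, room temperature. Activity is normalized 380/535 nm fluorescence; concentration-response fitted with a four-parameter Hill equation.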
# [15] = biological target: ATP-dependent DNA helicase Q1 (Homo sapiens) (UniProt P46063); experiment: qHTS Validation Assay for Inhibitors of RecQ-Like Dna Helicase 1 (RECQ1) (AID 2353); note: potency is the fitted concentration of half-maximal effect
# ATP-dependent DNA helicase Q1 (Homo sapiens), sequence (P46063 whole entry, looked up): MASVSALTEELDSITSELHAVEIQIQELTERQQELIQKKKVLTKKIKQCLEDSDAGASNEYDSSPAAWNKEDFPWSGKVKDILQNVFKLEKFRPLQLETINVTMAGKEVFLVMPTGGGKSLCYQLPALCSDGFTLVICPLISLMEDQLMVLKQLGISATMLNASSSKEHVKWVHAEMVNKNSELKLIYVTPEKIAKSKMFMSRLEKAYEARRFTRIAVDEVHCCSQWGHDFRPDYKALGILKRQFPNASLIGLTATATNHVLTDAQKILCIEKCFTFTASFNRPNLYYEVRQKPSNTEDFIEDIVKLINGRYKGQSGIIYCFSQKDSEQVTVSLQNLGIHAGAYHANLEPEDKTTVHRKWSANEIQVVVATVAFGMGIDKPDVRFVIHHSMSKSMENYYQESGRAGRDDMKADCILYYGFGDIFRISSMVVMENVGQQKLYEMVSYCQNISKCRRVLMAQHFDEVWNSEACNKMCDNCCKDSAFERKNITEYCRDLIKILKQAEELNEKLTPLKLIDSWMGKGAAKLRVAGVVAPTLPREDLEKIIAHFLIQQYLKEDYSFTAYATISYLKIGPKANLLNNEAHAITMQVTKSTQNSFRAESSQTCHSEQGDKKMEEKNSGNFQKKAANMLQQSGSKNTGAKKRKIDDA
# Summary of the method: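 50 nM RECQ1T1 preincubated 15 min with compound in Tris pH 8.0 buffer with MgCl2, DTT, Tween-20 and 2.5 ug/ml poly(dI-dC); started with 200 nM TAMRA/BHQ-2 forked duplex and 2 mM ATP. Unwinding read as fluorescence (525/598 nm), two reads 2 h apart.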
# [16] = qHTS Assay for Modulators of Human Peripheral Myelin Protein 22 (PMP22) Expression/Activity (AID 1967; active = well fitted curve in the direction sought with a large enough effect in the signal ratio; the % refers to the signal ratio)
# Summary of the method: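 Readout is the corrected green/red luminescence ratio after 24 h compound exposure, normalised to untreated cells (0%). Engineered MSC80 mouse Schwann cells express green luciferase from the mouse Pmp22 promoter and red luciferase from EF-alpha as internal control.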
# [17] = biological target: RecQ-like DNA helicase BLM (Homo sapiens) (UniProt P54132); experiment: qHTS Validation Assay for Inhibitors of Bloom's syndrome helicase (BLM) (AID 2364)
# RecQ-like DNA helicase BLM (Homo sapiens), sequence (P54132 whole entry, looked up): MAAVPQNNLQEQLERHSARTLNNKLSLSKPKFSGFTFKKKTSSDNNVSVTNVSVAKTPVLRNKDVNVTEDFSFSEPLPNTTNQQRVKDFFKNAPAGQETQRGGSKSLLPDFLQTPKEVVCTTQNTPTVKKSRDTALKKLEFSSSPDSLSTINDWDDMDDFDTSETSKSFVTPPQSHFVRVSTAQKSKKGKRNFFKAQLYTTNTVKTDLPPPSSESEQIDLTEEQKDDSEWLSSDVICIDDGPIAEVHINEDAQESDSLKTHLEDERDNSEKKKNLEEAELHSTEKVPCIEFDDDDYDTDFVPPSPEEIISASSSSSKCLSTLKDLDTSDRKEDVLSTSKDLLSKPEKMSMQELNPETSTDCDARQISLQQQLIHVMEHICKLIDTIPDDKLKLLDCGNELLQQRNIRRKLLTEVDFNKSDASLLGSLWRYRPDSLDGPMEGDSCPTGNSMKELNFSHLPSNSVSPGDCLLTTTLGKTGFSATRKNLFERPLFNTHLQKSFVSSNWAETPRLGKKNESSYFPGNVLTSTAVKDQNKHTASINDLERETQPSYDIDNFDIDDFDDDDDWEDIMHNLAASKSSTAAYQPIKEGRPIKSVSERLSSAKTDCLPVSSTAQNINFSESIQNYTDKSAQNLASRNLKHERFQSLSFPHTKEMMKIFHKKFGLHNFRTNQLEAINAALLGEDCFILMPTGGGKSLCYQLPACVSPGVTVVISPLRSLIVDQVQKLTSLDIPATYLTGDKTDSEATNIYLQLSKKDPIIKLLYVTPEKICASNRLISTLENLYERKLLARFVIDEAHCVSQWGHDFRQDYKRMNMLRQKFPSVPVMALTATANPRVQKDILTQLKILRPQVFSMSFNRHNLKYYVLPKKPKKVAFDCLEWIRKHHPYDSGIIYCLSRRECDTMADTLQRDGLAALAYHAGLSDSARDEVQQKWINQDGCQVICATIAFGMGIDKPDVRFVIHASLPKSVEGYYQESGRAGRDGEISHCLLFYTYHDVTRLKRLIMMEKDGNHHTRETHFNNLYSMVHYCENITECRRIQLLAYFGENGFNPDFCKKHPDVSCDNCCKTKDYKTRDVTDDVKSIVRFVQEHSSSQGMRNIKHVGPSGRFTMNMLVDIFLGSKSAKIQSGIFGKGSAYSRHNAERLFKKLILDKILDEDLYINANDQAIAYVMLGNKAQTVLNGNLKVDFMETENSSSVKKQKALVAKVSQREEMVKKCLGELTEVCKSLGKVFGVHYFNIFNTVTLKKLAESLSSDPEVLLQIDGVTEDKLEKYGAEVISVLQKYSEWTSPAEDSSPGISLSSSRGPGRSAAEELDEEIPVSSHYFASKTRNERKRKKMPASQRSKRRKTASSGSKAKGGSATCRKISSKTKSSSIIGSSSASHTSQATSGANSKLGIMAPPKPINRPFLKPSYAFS
# Summary of the method: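 Forked 20-bp duplex substrate (200 nM, TAMRA/BHQ-2) plus 2 mM ATP added after 15 min compound preincubation with 50 nM enzyme, pH 8.0, poly(dI-dC) 2.5 ug/ml. Strand separation followed by fluorescence (525/598 nm) over 2 h, normalized to enzyme-free and DMSO controls.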
Compound,outcome [1],outcome [2],outcome [3],Potency [4],Potency [5],Potency [6],Potency [7],Potency [8],Potency [9],Potency [10],Potency [11],Potency [12],Potency [13],Potency [14],Potency [15],outcome [16],Potency [17]
NC(=O)c1ccccc1,inactive,inactive,inactive,inactive,inactive,inactive,inactive,inactive,inactive,inactive,inactive,inactive,inactive,inactive,inactive,,
Nn1nnc2ccccc21,,inactive,inactive,inactive,inactive,inactive,12.6 µM (active),,,12.6 µM (active),inactive,17.8 µM (active),,inactive,inactive,inactive,inactive
CC(N)(Cc1ccc(O)cc1)C(=O)O (stereo unspecified),,,inactive,inactive,inactive,inactive,inactive,inactive,inactive,inactive,,inactive,inactive,inactive,11.2 µM (active),inactive,inactive
CCCCS(=N)(=O)CC[C@H](N)C(=O)O (stereo partly specified),,,inactive,inactive,inactive,inactive,12.6 µM (active),11.2 µM (active),,inactive,inactive,8.91 µM (active),inactive,inactive,inactive,,
CCCCCCCCCC(=O)NC(CN1CCOCC1)[C@H](O)c1ccccc1 (stereo partly specified),,,inactive,inactive,inactive,inactive,1.26 µM (active),2 µM (active),6.31 µM (active),12.6 µM (active),2.24 µM (active),1.58 µM (active),8.91 µM (active),,inactive,,
CC(N)(C(=O)O)c1ccc(C(=O)O)cc1 (stereo unspecified),,,inactive,inactive,inactive,,inactive,inactive,inactive,inactive,inactive,inactive,inactive,inactive,inactive,inactive,
O=c1[nH]c2cc(Cl)ccc2c(O)c1-c1ccc(Oc2ccccc2)cc1,,inactive,inactive,inactive,inactive,inactive,inactive,,inactive,inactive,,,inactive,inactive,inactive,inactive,
C=CCN1CCc2c(cc(O)c(O)c2Cl)C(c2ccccc2)C1 (stereo unspecified),,,inactive,inactive,inactive,inactive,5.01 µM (active),5.01 µM (active),7.94 µM (active),12.6 µM (active),10 µM (active),3.55 µM (active),7.08 µM (active),,inactive,,
N[C@H](C(=O)O)[C@H]1C[C@@H]1C(=O)O,,,inactive,39.8 µM (active),inactive,inactive,inactive,inactive,inactive,inactive,,inactive,inactive,inactive,inactive,,inactive
C[C@H](NC(=O)/C(C#N)=C/c1ccc(O)c(O)c1)c1ccccc1,,inactive,inactive,inactive,inactive,inactive,7.08 µM (active),11.2 µM (active),14.1 µM (active),12.6 µM (active),,10 µM (active),12.6 µM (active),,inactive,,
NCCCCN,,inactive,inactive,inactive,inactive,inactive,inactive,inactive,inactive,inactive,,inactive,inactive,inactive,inactive,inactive,inactive
c1ccc2nc(C3=NCCN3)ccc2c1,,inactive,inactive,inactive,inactive,inactive,inactive,,inactive,inactive,inactive,,inactive,inactive,inactive,,inactive
C=CC[C@H](N)C(=O)O,,inactive,inactive,inactive,inactive,inactive,inactive,inactive,inactive,inactive,inactive,inactive,inactive,inactive,inactive,,inactive
CC1C(=O)N(C)C(=O)c2nc[nH]c21 (stereo unspecified),,,inactive,inactive,inactive,inactive,inactive,inactive,inactive,inactive,,inactive,inactive,inactive,inactive,inactive,
C=CCN1CCc2c(cc(O)c(O)c2Br)[C@@H](c2ccccc2)C1,,,inactive,inactive,inactive,inactive,5.01 µM (active),5.01 µM (active),7.08 µM (active),11.2 µM (active),8.91 µM (active),3.98 µM (active),7.08 µM (active),inactive,inactive,,
CC[C@H](NC(=O)c1c(C)c(-c2ccccc2)nc2ccccc12)c1ccccc1,,inactive,inactive,inactive,inactive,inactive,7.08 µM (active),11.2 µM (active),,,,8.91 µM (active),12.6 µM (active),inactive,inactive,,
CCN(c1nc(N)c(C(=O)N=C(N)N)nc1Cl)C(C)C,,inactive,inactive,inactive,inactive,inactive,11.2 µM (active),7.94 µM (active),10 µM (active),11.2 µM (active),,7.94 µM (active),11.2 µM (active),,inactive,,inactive
Cc1nc2c(OCc3ccccc3)cccn2c1CC#N,,inactive,inactive,inactive,inactive,inactive,inactive,inactive,inactive,,inactive,,inactive,inactive,inactive,,
COC(=O)C(N)Cc1ccc(Cl)cc1 (stereo unspecified),,,inactive,inactive,inactive,inactive,inactive,inactive,inactive,inactive,,inactive,inactive,inactive,inactive,,inactive

Compound,outcome [1],outcome [2],outcome [3],Potency [4],Potency [5],Potency [6],Potency [7],Potency [8],Potency [9],Potency [10],Potency [11],Potency [12],Potency [13],Potency [14],Potency [15],outcome [16],Potency [17]
COc1cc2c(CCNC(C)=O)c[nH]c2cc1O,,inactive,inactive,39.8 µM (active),inactive,inactive,inactive,,inactive,inactive,inactive,,inactive,inactive,inactive,inactive,inactive
CC1CCN=C(N)S1 (stereo unspecified),,,inactive,inactive,inactive,inactive,inactive,,,inactive,inactive,11.2 µM (active),inactive,inactive,inactive,,
CCCCCCCCCC[Si](C)(C)CCC(=O)NC(Cc1ccc(C)cc1)c1ccccc1 (stereo unspecified),,,inactive,inactive,inactive,inactive,,,,,,,,,inactive,,
CC(C)C[C@H](NC(=O)[C@H](O)[C@H](N)Cc1ccccc1)C(=O)O,,,inactive,inactive,inactive,inactive,inactive,inactive,inactive,inactive,inactive,inactive,inactive,inactive,inactive,,
O=C(O)C1CN(CCCP(=O)(O)O)CCN1 (stereo unspecified),,,inactive,inactive,inactive,inactive,inactive,inactive,inactive,inactive,inactive,inactive,inactive,inactive,,inactive,inactive
NCC(O)c1ccc(O)c(O)c1 (stereo unspecified),,,inactive,inactive,inactive,inactive,,,,,inactive,11.2 µM (active),,inactive,inactive,,
CCCCCCN(CCCCCC)C(=O)Cc1c(-c2ccc(F)cc2)[nH]c2ccccc12,,inactive,inactive,inactive,inactive,inactive,5.01 µM (active),3.98 µM (active),5.01 µM (active),12.6 µM (active),10 µM (active),3.55 µM (active),7.08 µM (active),,inactive,,
COC(=O)C1=C(C)NC(C)=C([N+](=O)[O-])C1c1ccccc1C(F)(F)F (stereo unspecified),,,inactive,inactive,inactive,inactive,,,,inactive,,12.6 µM (active),,,inactive,,
Nc1ccc(CCNc2ncnc3c2ncn3C2OC(CO)C(O)C2O)cc1 (stereo unspecified),,,inactive,inactive,inactive,inactive,,,,,inactive,,inactive,inactive,inactive,inactive,
N#C/C(=C\c1ccc(O)c(O)c1)C(=O)NCCc1ccccc1,,inactive,inactive,inactive,inactive,inactive,8.91 µM (active),10 µM (active),11.2 µM (active),,,10 µM (active),11.2 µM (active),,inactive,,
N#CC(C#N)=C(N)/C(C#N)=C/c1ccc(O)cc1,,inactive,inactive,inactive,,inactive,,,,inactive,inactive,inactive,,inactive,inactive,,
O=C1NC(=O)c2cc(Nc3ccccc3)c(Nc3ccccc3)cc21,,inactive,inactive,inactive,,,8.91 µM (active),10 µM (active),12.6 µM (active),,,10 µM (active),8.91 µM (active),inactive,inactive,,
O=C1C2C=CC=CC2=NC(=S)N1CCN1CCC(=C(c2ccc(F)cc2)c2ccc(F)cc2)CC1 (stereo unspecified),,,inactive,inactive,inactive,,8.91 µM (active),,,inactive,,10 µM (active),,inactive,inactive,,
c1ccc2c(c1)CC(N1CCN(c3cccc4c3OCCO4)CC1)C2,,inactive,inactive,inactive,inactive,,,,12.6 µM (active),inactive,,5.01 µM (active),,,inactive,,inactive
O=C(OCCN1CCOCC1)C1(c2ccccc2)CCCCC1,,inactive,inactive,inactive,,,,10 µM (active),,,,4.47 µM (active),,inactive,inactive,inactive,inactive
CC(=O)C(C)=O,inactive,inactive,inactive,inactive,inactive,,inactive,inactive,inactive,inactive,inactive,inactive,inactive,inactive,inactive,inactive,inactive
Cc1ccc2c(c1)C(N1CCN(C)CC1)=Nc1cccnc1N2,,inactive,inactive,inactive,inactive,,,,,,,7.08 µM (active),inactive,inactive,inactive,inactive,
OCC1NCC(O)C(O)C1O (stereo unspecified),,,inactive,inactive,,inactive,inactive,inactive,inactive,inactive,inactive,inactive,inactive,inactive,inactive,inactive,inactive
CO/N=C(\C(=O)N[C@@H]1C(=O)N2C(C(=O)O)=C(CSc3nc(=O)c(O)nn3C)CSC12)c1csc(N)n1 (stereo partly specified),,,inactive,2.24 µM (active),inactive,,inactive,inactive,inactive,inactive,,inactive,inactive,inactive,,inactive,

# Source: PubChem BioAssay (NCATS)
